The target of assay [1] is Tyrosine-protein kinase Fer (Homo sapiens) (UniProt P16591). The note with it: at 1 µM.
The target in assay [2] is Tyrosine-protein kinase Fes/Fps (Homo sapiens) (UniProt P07332). Particulars: at 0.1 µM.
Assay [3] shares this target. The note with it: at 1 µM.
The target in assay [4] is Fibroblast growth factor receptor 1 (Homo sapiens) (UniProt P11362). The note with it: at 0.1 µM.
For assay [5] the target is unchanged. Particulars: at 1 µM.
Assay [6] deals with Fibroblast growth factor receptor 2 (Homo sapiens) (UniProt P21802). Particulars: at 0.1 µM.
Fibroblast growth factor receptor 2 (Homo sapiens), sequence (P21802 22-821 limits assumed): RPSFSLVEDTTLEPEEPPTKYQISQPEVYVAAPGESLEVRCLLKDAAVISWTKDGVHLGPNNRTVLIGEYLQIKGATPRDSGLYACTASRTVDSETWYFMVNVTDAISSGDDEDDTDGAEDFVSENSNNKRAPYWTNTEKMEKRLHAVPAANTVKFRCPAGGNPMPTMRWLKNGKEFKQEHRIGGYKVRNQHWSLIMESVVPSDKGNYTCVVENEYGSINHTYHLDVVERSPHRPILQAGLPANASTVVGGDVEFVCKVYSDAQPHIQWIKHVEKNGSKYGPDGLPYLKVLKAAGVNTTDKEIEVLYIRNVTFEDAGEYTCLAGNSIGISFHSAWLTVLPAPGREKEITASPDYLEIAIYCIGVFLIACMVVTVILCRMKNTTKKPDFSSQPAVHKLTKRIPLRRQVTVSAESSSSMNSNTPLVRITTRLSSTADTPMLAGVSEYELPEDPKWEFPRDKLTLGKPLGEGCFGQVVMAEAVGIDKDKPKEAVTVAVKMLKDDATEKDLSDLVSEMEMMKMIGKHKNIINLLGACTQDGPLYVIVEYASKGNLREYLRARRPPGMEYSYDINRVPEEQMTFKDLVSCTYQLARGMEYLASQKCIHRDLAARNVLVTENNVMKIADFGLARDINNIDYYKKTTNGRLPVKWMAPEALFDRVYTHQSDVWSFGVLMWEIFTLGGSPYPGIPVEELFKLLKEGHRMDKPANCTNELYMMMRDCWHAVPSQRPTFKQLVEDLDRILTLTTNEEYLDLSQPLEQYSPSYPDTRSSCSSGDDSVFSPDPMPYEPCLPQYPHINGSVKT
For assay [7] the target is unchanged. The note with it: at 1 µM.
Assay [8] deals with Fibroblast growth factor receptor 3 (Homo sapiens) (UniProt P22607). Particulars: at 0.1 µM.
Fibroblast growth factor receptor 3 (Homo sapiens), sequence (P22607 23-806 limits assumed): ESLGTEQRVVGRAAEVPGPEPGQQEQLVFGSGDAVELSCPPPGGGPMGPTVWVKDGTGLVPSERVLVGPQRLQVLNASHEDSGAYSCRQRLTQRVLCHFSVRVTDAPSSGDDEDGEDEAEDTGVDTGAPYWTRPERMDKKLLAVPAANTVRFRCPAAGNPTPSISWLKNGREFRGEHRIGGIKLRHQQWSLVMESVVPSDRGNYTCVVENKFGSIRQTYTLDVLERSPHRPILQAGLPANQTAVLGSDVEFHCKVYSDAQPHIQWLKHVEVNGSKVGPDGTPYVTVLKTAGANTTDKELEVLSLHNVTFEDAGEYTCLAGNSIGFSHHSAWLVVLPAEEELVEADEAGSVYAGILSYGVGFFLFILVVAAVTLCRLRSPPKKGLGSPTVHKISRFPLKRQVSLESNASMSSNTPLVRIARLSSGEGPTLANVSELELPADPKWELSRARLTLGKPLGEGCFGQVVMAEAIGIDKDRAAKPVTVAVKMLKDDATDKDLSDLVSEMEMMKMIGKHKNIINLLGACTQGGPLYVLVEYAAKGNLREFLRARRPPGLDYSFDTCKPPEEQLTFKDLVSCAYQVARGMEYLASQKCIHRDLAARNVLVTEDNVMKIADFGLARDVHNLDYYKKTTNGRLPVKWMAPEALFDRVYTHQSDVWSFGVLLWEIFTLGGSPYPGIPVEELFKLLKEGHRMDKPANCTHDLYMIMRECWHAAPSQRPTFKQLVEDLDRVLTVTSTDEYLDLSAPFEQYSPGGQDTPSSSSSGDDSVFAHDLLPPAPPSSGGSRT
Assay [9] shares this target. Particulars: at 1 µM.
Assay [10] concerns the target Fibroblast growth factor receptor 4 (Homo sapiens) (UniProt P22455). Particulars: at 0.1 µM.
Assay [11] has the same target. The note with it: at 1 µM.
The target of assay [12] is Tyrosine-protein kinase Fgr (Homo sapiens) (UniProt P09769). Particulars: at 0.1 µM.
Assay [13] shares this target. The note with it: at 1 µM.
Assay [14] deals with Vascular endothelial growth factor receptor 1 (Homo sapiens) (UniProt P17948). The note with it: at 0.1 µM.
Assay [15] shares this target. The note with it: at 1 µM.
Assay [16] has as its target Receptor-type tyrosine-protein kinase FLT3 (Homo sapiens) (UniProt P36888). The note with it: at 0.1 µM.
For assay [17] the target is unchanged. The note with it: at 1 µM.
Assay [18] concerns T1, Receptor-type tyrosine-protein kinase FLT3 (Homo sapiens), P36888 [D835Y].
T1 sequence (whole entry): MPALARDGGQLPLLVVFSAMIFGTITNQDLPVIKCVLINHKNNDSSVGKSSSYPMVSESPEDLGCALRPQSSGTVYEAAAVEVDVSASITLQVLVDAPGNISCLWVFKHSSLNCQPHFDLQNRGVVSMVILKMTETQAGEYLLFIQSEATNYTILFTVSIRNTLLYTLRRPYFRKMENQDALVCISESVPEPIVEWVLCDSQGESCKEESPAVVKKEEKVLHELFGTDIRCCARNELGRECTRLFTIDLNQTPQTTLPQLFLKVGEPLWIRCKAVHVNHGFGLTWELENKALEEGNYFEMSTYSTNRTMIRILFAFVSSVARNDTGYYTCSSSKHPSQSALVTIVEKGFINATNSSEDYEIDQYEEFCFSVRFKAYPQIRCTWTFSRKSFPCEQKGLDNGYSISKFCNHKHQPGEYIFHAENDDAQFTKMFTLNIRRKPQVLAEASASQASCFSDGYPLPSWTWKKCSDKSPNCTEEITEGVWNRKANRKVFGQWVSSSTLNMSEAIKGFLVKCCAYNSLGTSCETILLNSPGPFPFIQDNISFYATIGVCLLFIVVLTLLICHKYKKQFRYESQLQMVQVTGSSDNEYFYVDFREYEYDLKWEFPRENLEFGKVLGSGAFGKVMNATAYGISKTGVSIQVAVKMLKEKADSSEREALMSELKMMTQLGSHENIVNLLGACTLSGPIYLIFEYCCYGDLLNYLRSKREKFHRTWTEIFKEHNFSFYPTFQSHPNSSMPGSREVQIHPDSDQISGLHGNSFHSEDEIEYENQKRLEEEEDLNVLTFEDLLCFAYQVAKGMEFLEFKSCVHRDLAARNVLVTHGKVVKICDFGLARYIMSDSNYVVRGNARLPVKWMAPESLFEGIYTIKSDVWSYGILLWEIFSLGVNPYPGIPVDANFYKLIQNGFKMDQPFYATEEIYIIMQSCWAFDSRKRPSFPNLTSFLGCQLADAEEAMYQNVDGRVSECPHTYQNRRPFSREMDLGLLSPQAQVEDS
Particulars: at 0.1 µM.

Assay [19] has as its target Non-receptor tyrosine-protein kinase TYK2 (Homo sapiens) (UniProt P29597). Particulars: at 1 µM.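 Further: values are mean percent inhibition of TYK2 kinase.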
Assay [20] has as its target T2, Tyrosine-protein kinase receptor TYRO3 (Homo sapiens) (UniProt Q06418).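 Further: reported percentages are averaged inhibition values of TYRO3 kinase activity.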
T2 sequence (whole entry): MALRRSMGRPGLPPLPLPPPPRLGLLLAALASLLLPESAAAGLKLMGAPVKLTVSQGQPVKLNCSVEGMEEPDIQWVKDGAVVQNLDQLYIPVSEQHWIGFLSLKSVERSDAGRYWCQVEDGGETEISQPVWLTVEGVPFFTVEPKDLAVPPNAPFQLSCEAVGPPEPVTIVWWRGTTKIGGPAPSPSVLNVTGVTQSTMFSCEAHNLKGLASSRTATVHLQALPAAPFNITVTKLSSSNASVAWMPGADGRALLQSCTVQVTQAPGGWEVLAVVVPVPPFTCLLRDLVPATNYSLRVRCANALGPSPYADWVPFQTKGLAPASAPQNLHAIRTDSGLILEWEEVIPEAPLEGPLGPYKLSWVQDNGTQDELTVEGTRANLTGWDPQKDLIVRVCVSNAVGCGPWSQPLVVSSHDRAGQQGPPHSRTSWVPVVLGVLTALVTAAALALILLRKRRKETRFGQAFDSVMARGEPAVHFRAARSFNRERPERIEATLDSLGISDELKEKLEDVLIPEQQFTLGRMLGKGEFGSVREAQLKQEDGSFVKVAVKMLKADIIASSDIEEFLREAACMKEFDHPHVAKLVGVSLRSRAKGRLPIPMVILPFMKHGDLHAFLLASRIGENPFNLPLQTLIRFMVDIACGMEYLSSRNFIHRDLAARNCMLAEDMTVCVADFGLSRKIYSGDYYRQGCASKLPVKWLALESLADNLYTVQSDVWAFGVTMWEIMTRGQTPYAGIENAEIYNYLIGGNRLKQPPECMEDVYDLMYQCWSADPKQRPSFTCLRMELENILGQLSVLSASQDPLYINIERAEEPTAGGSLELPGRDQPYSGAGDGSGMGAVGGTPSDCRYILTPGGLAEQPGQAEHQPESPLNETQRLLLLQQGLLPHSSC
Particulars: at 0.1 µM.

Tyrosine-protein kinase Fer (Homo sapiens), sequence (P16591 whole entry, looked up): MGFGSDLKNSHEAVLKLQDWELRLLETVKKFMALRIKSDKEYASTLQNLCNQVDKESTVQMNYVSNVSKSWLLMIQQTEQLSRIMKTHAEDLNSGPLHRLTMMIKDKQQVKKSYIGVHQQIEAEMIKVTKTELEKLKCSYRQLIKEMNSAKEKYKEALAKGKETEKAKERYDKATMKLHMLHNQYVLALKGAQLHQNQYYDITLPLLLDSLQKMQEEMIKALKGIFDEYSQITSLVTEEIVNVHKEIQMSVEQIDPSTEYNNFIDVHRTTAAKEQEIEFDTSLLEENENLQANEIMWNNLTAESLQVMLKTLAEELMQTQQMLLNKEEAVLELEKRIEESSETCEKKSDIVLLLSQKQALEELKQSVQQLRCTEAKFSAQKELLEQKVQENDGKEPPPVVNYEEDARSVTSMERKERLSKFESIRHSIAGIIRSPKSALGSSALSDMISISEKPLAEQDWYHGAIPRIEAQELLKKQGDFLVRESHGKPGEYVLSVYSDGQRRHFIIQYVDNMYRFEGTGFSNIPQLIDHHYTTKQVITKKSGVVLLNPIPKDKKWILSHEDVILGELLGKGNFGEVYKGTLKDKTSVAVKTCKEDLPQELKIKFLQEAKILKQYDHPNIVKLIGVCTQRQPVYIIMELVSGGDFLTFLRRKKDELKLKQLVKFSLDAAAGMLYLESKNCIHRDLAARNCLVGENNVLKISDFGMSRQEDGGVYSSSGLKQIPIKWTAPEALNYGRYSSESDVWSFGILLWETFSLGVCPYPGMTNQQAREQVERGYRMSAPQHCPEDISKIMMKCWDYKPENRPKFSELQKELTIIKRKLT
Fibroblast growth factor receptor 4 (Homo sapiens), sequence (P22455 22-802 limits assumed): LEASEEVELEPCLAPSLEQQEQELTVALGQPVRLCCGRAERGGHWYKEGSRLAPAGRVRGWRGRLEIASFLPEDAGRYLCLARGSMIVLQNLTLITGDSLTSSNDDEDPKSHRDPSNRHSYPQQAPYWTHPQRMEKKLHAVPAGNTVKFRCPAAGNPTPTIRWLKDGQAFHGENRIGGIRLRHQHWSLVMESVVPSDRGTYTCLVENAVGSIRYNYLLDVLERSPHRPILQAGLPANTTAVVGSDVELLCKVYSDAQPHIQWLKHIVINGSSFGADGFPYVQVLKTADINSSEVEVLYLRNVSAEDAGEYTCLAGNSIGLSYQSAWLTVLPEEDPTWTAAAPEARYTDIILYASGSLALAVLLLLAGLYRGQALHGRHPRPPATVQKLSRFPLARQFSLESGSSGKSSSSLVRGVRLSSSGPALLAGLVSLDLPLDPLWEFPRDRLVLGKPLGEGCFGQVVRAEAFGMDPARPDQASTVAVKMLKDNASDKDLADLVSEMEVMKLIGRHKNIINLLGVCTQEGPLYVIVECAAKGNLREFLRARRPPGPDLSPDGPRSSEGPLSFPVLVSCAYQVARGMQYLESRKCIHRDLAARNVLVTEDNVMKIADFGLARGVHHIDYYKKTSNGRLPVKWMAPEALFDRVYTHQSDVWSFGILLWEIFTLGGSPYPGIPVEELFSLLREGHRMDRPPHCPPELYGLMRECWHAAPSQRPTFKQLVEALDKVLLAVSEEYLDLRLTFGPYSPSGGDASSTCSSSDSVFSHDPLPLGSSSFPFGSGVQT
Tyrosine-protein kinase Fes/Fps (Homo sapiens), sequence (P07332 whole entry): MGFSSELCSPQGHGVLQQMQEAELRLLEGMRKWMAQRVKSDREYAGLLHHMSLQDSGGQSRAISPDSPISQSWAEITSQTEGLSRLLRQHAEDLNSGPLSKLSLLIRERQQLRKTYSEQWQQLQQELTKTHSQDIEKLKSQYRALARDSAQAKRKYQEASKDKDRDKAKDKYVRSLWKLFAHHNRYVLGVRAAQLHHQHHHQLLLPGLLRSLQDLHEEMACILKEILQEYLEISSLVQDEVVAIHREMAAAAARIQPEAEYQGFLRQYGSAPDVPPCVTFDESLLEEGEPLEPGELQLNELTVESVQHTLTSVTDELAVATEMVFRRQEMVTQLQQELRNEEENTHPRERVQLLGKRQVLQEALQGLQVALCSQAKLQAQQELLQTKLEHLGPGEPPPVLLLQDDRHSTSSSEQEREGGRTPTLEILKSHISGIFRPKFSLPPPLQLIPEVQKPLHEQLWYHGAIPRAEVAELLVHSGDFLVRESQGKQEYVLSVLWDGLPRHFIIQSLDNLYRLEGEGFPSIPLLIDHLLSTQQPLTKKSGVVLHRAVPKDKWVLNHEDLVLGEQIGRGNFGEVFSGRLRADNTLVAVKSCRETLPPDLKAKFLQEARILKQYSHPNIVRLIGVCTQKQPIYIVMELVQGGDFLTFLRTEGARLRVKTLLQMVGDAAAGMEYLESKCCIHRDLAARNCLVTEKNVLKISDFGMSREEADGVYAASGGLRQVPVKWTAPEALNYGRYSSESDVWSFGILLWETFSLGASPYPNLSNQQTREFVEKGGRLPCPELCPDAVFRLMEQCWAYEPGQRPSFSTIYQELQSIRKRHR
Fibroblast growth factor receptor 1 (Homo sapiens), sequence (P11362 22-822 limits assumed): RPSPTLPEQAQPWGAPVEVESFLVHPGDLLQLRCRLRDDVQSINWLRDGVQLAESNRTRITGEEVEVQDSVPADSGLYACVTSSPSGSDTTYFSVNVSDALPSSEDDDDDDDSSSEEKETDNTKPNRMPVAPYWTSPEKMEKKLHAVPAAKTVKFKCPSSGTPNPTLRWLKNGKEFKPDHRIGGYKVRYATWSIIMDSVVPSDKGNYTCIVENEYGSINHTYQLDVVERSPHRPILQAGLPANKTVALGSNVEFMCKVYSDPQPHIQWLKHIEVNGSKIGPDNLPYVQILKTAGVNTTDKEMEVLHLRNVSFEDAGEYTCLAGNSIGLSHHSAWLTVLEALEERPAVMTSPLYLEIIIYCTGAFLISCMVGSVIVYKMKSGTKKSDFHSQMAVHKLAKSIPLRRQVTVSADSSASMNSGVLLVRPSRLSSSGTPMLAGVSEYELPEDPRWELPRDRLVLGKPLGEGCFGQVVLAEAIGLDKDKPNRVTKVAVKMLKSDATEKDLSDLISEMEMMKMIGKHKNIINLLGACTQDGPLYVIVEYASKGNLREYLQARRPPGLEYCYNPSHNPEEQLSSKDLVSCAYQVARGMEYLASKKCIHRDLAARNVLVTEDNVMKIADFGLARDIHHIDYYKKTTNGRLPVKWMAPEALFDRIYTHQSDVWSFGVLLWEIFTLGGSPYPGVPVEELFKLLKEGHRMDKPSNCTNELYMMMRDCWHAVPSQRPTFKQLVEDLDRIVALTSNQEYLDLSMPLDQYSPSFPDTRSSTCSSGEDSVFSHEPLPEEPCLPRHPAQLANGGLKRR

Turning to `COC(=O)c1cncc(/C=C/c2c(C)cc(O)cc2C)c1`, the inhibition – broadly, the change of the read-out against control, counted positive when it falls – in assay [1] came to 2%; in assay [2], 1.96%; in assay [3] it was 3.05%; in assay [4], 4.08%; in assay [5], 0.61%; in assay [6], 4.05%. The inhibition in assay [7] was 7.59%; in assay [8], 6.59%; in [9], 4.87%; in assay [10], -1.32%; in [11], 0.95%; in [12] it was 5.81%. Further, the inhibition in assay [13] was 20.9%; in assay [14], 0.94%; in assay [15], 0.15%; in assay [16], 2.01%; in assay [17] it was 3.02%; in assay [18], -1.65%. The inhibition was -3.53% in assay [19] and 3.21% in assay [20].

As to `CN(C)C(=O)O[C@H]1CN[C@H](C#Cc2cc3ncnc(Nc4ccc(OCc5cccc(F)c5)c(Cl)c4)c3s2)C1`, the inhibition in assay [1] is -0.03%; in [2], 2.17%; in assay [3], 3.06%; in assay [4], 2.33%; in [5], 5.24%; in assay [6], 2.11%. The inhibition came to 7.78% in assay [7]; 5.3% in [8]; 5.64% in assay [9]; 0.8% in assay [10]; 1.39% in assay [11]; 1.56% in [12]. Also, the inhibition in [13] is 4.75%; in [14] it was 1.8%; in assay [15], 2.23%; in [16], -0.55%; in [17], 0.66%; in [18], 3.22%. The figures for the inhibition in [19] and in assay [20] were -2.89% and 2.23%, respectively.

Regarding `O=C(Nc1ccc(Oc2ccc3[nH]c(NC(=O)c4ccco4)nc3c2)cc1)Nc1cc(C(F)(F)F)ccc1F`, the inhibition is 5.37% in assay [1]; 0.02% in [2]; 0.11% in assay [3]; -3.4% in assay [4]; 9.84% in assay [5]; -3.04% in [6]. Also, the inhibition in assay [7] is 33.2%; in [8] it was -0.92%; in assay [9], 7.51%; in [10], -1.82%; in assay [11], -2.3%; in assay [12] it was 1.62%. Also, the inhibition amounted to 9.51% in assay [13]; 23.6% in assay [14]; 78.8% in assay [15]; 15% in assay [16]; 70.7% in assay [17]; 1.75% in [18]. Moreover, the inhibition in [19] was -3.76%; in [20] it was 5.34%.

`CC(C)c1ccc2c(c1)NC(=O)/C2=N/Nc1ccc(S(N)(=O)=O)cc1`: the inhibition was 1% in [1]; 0.91% in assay [2]; -0.14% in assay [3]; 3.46% in assay [4]; -0.01% in [5]; 0.48% in assay [6]. The inhibition in [7] is 5.04%; in [8], 1.14%; in [9] it was 3.91%; in assay [10], 2.58%; in assay [11], -0.36%; in assay [12], 2.93%. Besides, the inhibition is 15.5% in assay [13]; 1.02% in assay [14]; 2.87% in assay [15]; 4.65% in assay [16]; 43.7% in assay [17]; -2.45% in assay [18]. Also, the inhibition in [19] is 1.48%; in assay [20] it was -0.25%.

For the compound `Cc1ccc(O)cc1Nc1ccnc2ccc(S(C)(=O)=O)cc12`, the inhibition in [1] stood at 18.5%; in assay [2], 8.11%; in [3], 39.4%; in assay [4] it was 7.68%; in assay [5], 8.34%; in [6], 5.74%. In addition, the inhibition in [7] is 14.5%; in [8], 6.01%; in assay [9], 11%; in assay [10] it was -0.45%; in [11], 9.15%; in assay [12] it was 76.2%. The inhibition is 81.8% in assay [13]; 22.2% in [14]; 72.6% in [15]; 2.73% in assay [16]; 4.94% in [17]; -0.25% in assay [18]. The inhibition in assay [19] turned out to be 9.66%; in assay [20], 4.42%.

Consider `CS(=O)(=O)Nc1cccc(-c2ccc3c(NC(=O)C4CC4)n[nH]c3c2)c1`, for which the inhibition in assay [1] was 0.02%; in assay [2], 0.9%; in assay [3] it was 1.23%; in assay [4], -6.27%; in assay [5], 0.55%; in assay [6], -3.44%. Also, the inhibition in [7] was 5.34%; in assay [8], 1.56%; in [9], 2.41%; in assay [10], -5.5%; in assay [11], -2.02%; in [12], -0.31%. Also, the inhibition in assay [13] is 4.5%; in assay [14] it was -2.92%; in [15], -1.44%; in assay [16] it was 0.45%; in assay [17], 0.14%; in assay [18], -1.25%. The inhibition was -0.54% in assay [19] and 2.53% in assay [20].

Source of the values: ChEMBL document CHEMBL1961873, “Compounds: GSK PKIS; Assays: Nanosyn kinase panel” (2012).
